# Test results taken from PubChem BioAssay (NCI).
# The panel holds about 83,000 compounds, 20% with a hit somewhere; the sample as a whole holds those more often.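 The endpoint reported here, percent growth, reads 100 for growth as untreated, 0 for no net growth and -100 for all cells dead.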 Calls of active or inactive are those of the source. Rule for the calls: active = growth percent below 10; inactive = the rest.
# Tested on: K-562 leukemia
# Assay: NCI-60 one-dose screen, 48 h (100 = growth as untreated, 0 = no growth, -100 = all killed)
# Conditions: 10 µM unless noted
row,Compound,growth
1,CS(=O)(=O)c1ccc(-c2nn(-c3ccccc3)cc2/C=C/C(=O)c2ccc(Br)cc2)cc1,47.3% (inactive)
2,O=C(NCCCNc1cc(-c2cn(-c3ccccc3)nc2-c2cccc(O)c2)ccn1)Nc1ccc(F)cc1,5.52% (active)
3,CN1C(=O)N(C)C2C1NN=c1s/c(=C\c3ccccn3)c(=O)n12 (stereo unspecified),93.9% (inactive)
4,Fc1ccc(-c2cc3nc(C(Cl)Cl)nc(-c4cccs4)n3n2)cc1,44.5% (inactive)
5,COc1ccc([C@H]2c3[nH]c4ccccc4c3C[C@@H]3C(=O)N(C4CCN(Cc5ccccc5)CC4)CC(=O)N23)c(OC)c1,28.8% (inactive)
6,Cn1ccnc1C(=O)/C=C/c1ccc(C(=O)Nc2ccc(NC(=O)CCNC(=O)c3csc(Br)n3)cc2)cc1,16% (inactive)
7,Cc1nn(-c2ccccc2)cc1/C=N/Nc1nc(Nc2ccccc2)nc(Nc2ccc(S(N)(=O)=O)cc2)n1,9.56% (active)
8,COCCC[C@H]1O[C@@](O)([C@H](C)[C@@H]2CC(OC)C(O)/C=C(C)/C=C(C)/C=C(\C)C(OC3O[C@@H](C)[C@H](O)C(O)[C@@H]3O)C(C)/C=C(C)/C=C(OC)/C=C(\C)C(=O)O2)C(OC)C(O)[C@]1(C)O[C@H]1C[C@@H](O)[C@H](O[C@H]2C[C@](C)(O)[C@H](O)C(C)O2)C(C)O1 (stereo partly specified),21.2% (inactive)
9,COc1ccc(N2C(=O)c3cc(OC)c(OC)cc3NC2SCc2ccccc2)cc1 (stereo unspecified),88.6% (inactive)
10,Cc1cc2nc(C(Cl)Cl)nc(-c3ccco3)n2n1,89.7% (inactive)
11,COc1ccc(S(=O)(=O)NCCCNc2nccc(-n3cnc4ccccc43)n2)cc1,78.8% (inactive)
12,O=C(NCCCNc1cc(-c2cn(-c3ccccc3)nc2-c2cccc(O)c2)ccn1)Nc1cc(C(F)(F)F)cc(C(F)(F)F)c1,50.7% (inactive)
13,Cc1ccc(NC(=O)c2ccc(CN3CCN(C)CC3)c(I)c2)cc1Oc1ccc(-c2[nH]nc3ncnc(N)c23)cc1,1.61% (active)
14,Cc1ccc(-n2cc(/C=C/C(=O)c3ccc(S(C)(=O)=O)cc3)c(-c3ccc(S(C)(=O)=O)cc3)n2)cc1,27% (inactive)
15,COc1cc(/C=C/C(=O)c2ccc(NC(=O)CSc3nnc(-c4ccc5nc(-c6ccccc6)[nH]c5c4)o3)cc2)cc(OC)c1OC,58.3% (inactive)
16,O=c1oc2ccc(-c3ccc(F)cc3F)cc2c(=O)n1-c1cccc(C(F)(F)F)c1,12.9% (inactive)
17,C#CCOc1ccccc1C(Nc1ccccc1)c1nnnn1C1CCCCC1 (stereo unspecified),77.5% (inactive)
18,NCCN1CCN(c2nc(-c3ccccc3)nc3nc(-c4ccccc4)oc23)CC1,6.56% (active)
19,CN1C(=O)N(C)C2Nn3c(s/c(=C\c4ccccn4)c3=O)=NC21 (stereo unspecified),108% (inactive)
20,CNC(=O)c1cc(N2CCc3cc(NC(=O)Nc4ccc(Cl)c(Cl)c4)ccc32)ccn1,78.2% (inactive)
21,NS(=O)(=O)c1ccc(-n2cc(CC=O)nn2)cc1,93.6% (inactive)
22,COc1ccc(N)cc1C(=O)Nc1cccc(-c2cc(=O)c3c(OC)c(OC)c(OC)cc3o2)c1,46.6% (inactive)
23,O=C(CSc1nnc(-c2ccc(Cl)cc2)n1-c1ccccc1)Nc1ccc(F)cc1,92.4% (inactive)
24,O=C(c1cccc(F)c1)n1ccc2cc(NC(=S)Nc3cccnc3)ccc21,96% (inactive)
25,O=C(O)c1ccc(-n2cc(CNc3ccc(Cl)cc3)c(-c3ccc(F)cc3)n2)cc1,83.4% (inactive)
26,CCC(CC)N1C(=O)/C(=c2\sc3n(c2=O)C2C(NN=3)N(CC)C(=O)N2CC)c2ccccc21 (stereo unspecified),9.31% (active)
